The values below come from PubChem BioAssay (NCI).

Compounds without any hit were thinned out: in the full panel of roughly 83,000, 20% have a hit.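 Single-concentration screen, 48 h exposure, 96-well plates. Endpoint: percent growth. Below 10 = active.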 A number with no mark means an inactive call. The source made the active and inactive calls.

What all share (assay): NCI-60 one-dose screen, 48 h (100 = growth as untreated, 0 = no growth, -100 = all killed)
Holding throughout (settings): 10 µM unless noted

For assay [1], the system named is T-47D breast.
The subject of assay [2] is BT-549 breast.
In assay [3] the test system is MDA-MB-435 melanoma.
In assay [4] the test system is SW-620 colon.
Assay [5] concerns MCF7 breast.
Assay [6] deals with HCT-116 colon.
Assay [7] has as its system HCC-2998 colon.
The subject of assay [8] is KM12 colon.

Regarding `O=c1[nH]c(=S)[nH]c2nc[nH]c12`, the growth is 105% in assay [1]; 109% in assay [2]; 110% in assay [3]; 99.2% in assay [4]; 97.4% in assay [5]; 93.9% in assay [6]. Moreover, the growth was 99.7% in assay [7] and 106% in assay [8].

For the compound `O=S(=O)(NCCCNc1cc(-c2cn(-c3ccccc3)nc2-c2cccc(O)c2)ccn1)c1ccc(F)cc1`, the growth in assay [1] was 14.8%; in assay [2] it was 40.6%; in assay [3] it was 38.9%; in assay [4], 30.1%; in assay [5], 27.2%; in assay [6] it was 23%. Moreover, the growth in assay [7] is -34.8% (active); in assay [8], 24.2%.

As for `C=C(C)[C@@H]1CC[C@]2(C(=O)N3CCN(CC)CC3)CC[C@]3(C)[C@H](CC[C@@H]4[C@@](C)(CCC(=O)N5CCN(CC)CC5)[C@H](C(=C)C)CC[C@]43C)[C@@H]12`, the growth in assay [1] is 59.7%; in assay [2], 78.7%; in assay [3] it was 70.2%; in assay [4], 49.9%; in assay [5] it was 46.5%; in assay [6], 24.9%. The growth was 75.7% in assay [7] and 54.2% in assay [8].

Take `CN(C)c1cccc2[nH]c(-c3[nH]ncc3Nc3ccnc(N)n3)nc12`: the growth in assay [1] is -18.3% (active); in assay [2], -31.5% (active); in assay [3], -90% (active); in assay [4], -5.42% (active); in assay [5], -46.1% (active); in assay [6], -40.8% (active). Further, the values for the growth in assay [7] and in assay [8] were -41.9% (active) and -31.8% (active), respectively.

Take `CN1CCN(c2nc(-c3cccc4ccccc34)nc3sc4c(c23)CCCCCC4)CC1`: the growth in assay [1] was 67.2%; in assay [2], 91.9%; in assay [3], 93.3%; in assay [4], 83.8%; in assay [5] it was 68.2%; in assay [6], 67.9%. Also, the growth in assay [7] was 95.8%; in assay [8] it was 98.8%.

Regarding `N#Cc1c(-c2ccco2)nc2c(c(-c3ccccc3)nn2-c2ccccc2)c1-c1ccc(O)cc1`, the growth is 18.5% in assay [1]; 64.7% in assay [2]; 62.1% in assay [3]; 48% in assay [4]; 47.3% in assay [5]; 36.9% in assay [6]. The growth in assay [7] is 91.5%; in assay [8], 43%.

On to `COc1cc2[nH]c(C(=O)c3cc(OC)c(OC)c(OC)c3)c(N)c2cc1C#CCO`, for which the growth in assay [1] is 56%; in assay [2], 54%; in assay [3] it was -27.1% (active); in assay [4] it was 16.9%; in assay [5], 10.1%; in assay [6] it was 10%. For the same compound, the growth in assay [7] is 13.5%; in assay [8] it was 10.8%.

`COc1cc2nc(Cl)nc(Nc3cccc(C(=O)/C=C/c4ccc(Br)cc4)c3)c2cc1OC`: the growth in assay [1] was 72.4%; in assay [2], 79.7%; in assay [3] it was 89.6%; in assay [4], 15.1%; in assay [5], 31.7%; in assay [6], 15.8%. Further, the growth in assay [7] is 104%; in assay [8] it was 78.1%.

In the case of `C/C(=N\Nc1cc(C)c2ccccc2n1)c1ccccn1`, the growth in assay [1] is 16.5%; in assay [2], 24.1%; in assay [3] it was -90.9% (active); in assay [4] it was 7.9% (active); in assay [5], -82.9% (active); in assay [6], -76.2% (active). For the same compound, the growth in assay [7] was 4.77% (active); in assay [8], 4.67% (active).

`COC(=O)[C@]12CC[C@@H](C)[C@H](C)[C@@H]1C1=CC[C@@H]3[C@@]4(C)C[C@@H](OC(C)=O)[C@H](OC(C)=O)[C@@](C)(COC(C)=O)[C@@H]4[C@H](O)C[C@@]3(C)[C@]1(C)CC2`: the growth was -13.6% (active) in assay [1]; 0.787% (active) in assay [2]; 17.4% in assay [3]; 20.7% in assay [4]; 5.21% (active) in assay [5]; 9.38% (active) in assay [6]. The growth in assay [7] was 5.84% (active); in assay [8], 8.42% (active).

As to `NC1(N)C=CC2=C(C=C1)C1(N)C3=C(C=CC(N)(N)C=C3)N2C2(N)C3=C(C=CC(N)(N)C=C3)N1C1=C2C=CC(N)(N)C=C1`, the growth in assay [1] was 74.5%; in assay [2], 52.4%; in assay [3] it was 89.8%; in assay [4], 95.4%; in assay [5] it was 76.2%; in assay [6] it was 90.2%. The growth was 105% in assay [7] and 93.6% in assay [8].

Take `Cc1cccc(C)c1NC(=O)CSC(=S)N1CCN(CCOCCO)CC1`: the growth in assay [1] was 103%; in assay [2], 102%; in assay [3], 108%; in assay [4], 104%; in assay [5], 98.1%; in assay [6], 108%. Further, the values for the growth in assay [7] and in assay [8] were 97.6% and 98.5%, respectively.

For the compound `Clc1ccc2c(NCCNc3nc(-c4ccccc4)cc(-c4ccccc4)n3)ccnc2c1`, the growth in assay [1] was -59.7% (active); in assay [2], 75.1%; in assay [3] it was -82.6% (active); in assay [4], -53.7% (active); in assay [5], -68.7% (active); in assay [6], -69.9% (active). Further, the growth in assay [7] is -28.7% (active); in assay [8] it was 5.29% (active).

As for `COc1ccc(/C(=C\c2ccc3c(c2)OCO3)C(=O)Nc2nc3ccccc3s2)cc1OC`, the growth was 92.3% in assay [1]; 88.7% in assay [2]; 95.7% in assay [3]; 102% in assay [4]; 89.5% in assay [5]; 73.6% in assay [6]. For the same compound, the growth in assay [7] is 102%; in assay [8], 85.4%.

Consider `COc1ccc(-c2c(-c3nc4ccc(N5CCOCC5)cc4[nH]3)[nH]c(C)c2C(C)=O)cc1`, for which the growth in assay [1] is 27.3%; in assay [2] it was 64.9%; in assay [3] it was 29.7%; in assay [4], 63.4%; in assay [5], 10.8%; in assay [6], 34.8%. For the same compound, the growth was 35% in assay [7] and 46.5% in assay [8].
